From PubChem BioAssay (NCI)
About 79,000 compounds went through this panel and 15% of them were active in at least one assay; those are over-represented in the sample as a whole. Calls of active or inactive are those of the source. Cut-off read from the data, not from the text of the source: active = growth inhibition above about 70%; inactive = the rest.

How the values were obtained:
[1] = NCI Yeast Anticancer Drug Screen. Data for the rad52 strain (AID 147);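 note: 0% = growth of vehicle-treated control cultures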; conditions: S. cerevisiae rad52 mutant growth inhibition, hits give high values
In short: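 Compounds are applied to a genetically defined yeast strain lacking normal DNA damage repair, and inhibition of growth is expressed relative to cultures given vehicle only.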

[2] = NCI Yeast Anticancer Drug Screen. Data for the wt1 strain (AID 149);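 note: 0% = growth of vehicle-treated wt1 cultures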; conditions: S. cerevisiae wt1 strain (SPY 50644) growth inhibition, hits give high values
In short: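 Readout: yeast growth inhibition, normalised to vehicle controls, in the wt1 strain exposed to test compounds.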

[3] = NCI Yeast Anticancer Drug Screen. Data for the rad50EPP+ strain (AID 151);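 note: 0% = growth of vehicle-treated control cultures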; conditions: S. cerevisiae rad50 mutant strain, hits give high values
In short: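 Compounds were applied to the rad50EPP+ yeast strain, which bears a defined DNA repair alteration, and growth inhibition was determined relative to vehicle-treated cultures.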

[4] = NCI Yeast Anticancer Drug Screen. Data for the mgt1 strain (AID 153); conditions: S. cerevisiae mgt1 mutant growth inhibition, hits give high values
In short: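 Strain: mgt1 yeast, one of a set carrying defined DNA damage repair or cell cycle control alterations. Compound-treated growth compared with vehicle.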

[5] = NCI Yeast Anticancer Drug Screen. Data for the rad50 strain (AID 155);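 note: 0% = growth of vehicle-only cultures of the same strain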; conditions: S. cerevisiae rad50 strain growth inhibition, hits give high values
In short: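 Compounds were tested on a yeast strain with an engineered DNA damage repair alteration; the reported value is growth inhibition normalised to vehicle treatment.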

[6] = NCI Yeast Anticancer Drug Screen. Data for the mec2-1 strain (AID 157); conditions: S. cerevisiae mec2-1 strain, hits give high values
In short: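 Strain: mec2-1 (DNA repair/cell cycle alteration). Compound exposure, then growth measured; inhibition expressed relative to vehicle.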

[7] = NCI Yeast Anticancer Drug Screen. Data for the rad14 strain (AID 159);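 note: 0% = growth of vehicle-treated control cultures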; conditions: S. cerevisiae rad14 strain growth inhibition, hits give high values
In short: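 Compound-treated yeast with a defined DNA-repair lesion; growth inhibition normalised to vehicle-treated cultures.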

[8] = NCI Yeast Anticancer Drug Screen. Data for the sgs1 mgt1 strain (AID 161);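 note: 0% = growth of cultures given vehicle only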; conditions: S. cerevisiae sgs1 mgt1 strain, hits give high values
In short: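 Mutant yeast exposed to compound; growth scored against vehicle-only wells.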

[9] = NCI Yeast Anticancer Drug Screen. Data for the CLN2oe strain (AID 163);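 note: 0% = growth of vehicle-only control cultures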; conditions: S. cerevisiae CLN2oe strain, hits give high values
In short: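 Growth of a genetically modified yeast strain is measured after compound exposure and compared with cultures given vehicle alone.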

[10] = NCI Yeast Anticancer Drug Screen. Data for the cln2 rad14 strain (AID 165);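 note: 0% = growth equal to vehicle treated cultures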; conditions: S. cerevisiae cln2 rad14 strain, hits give high values
In short: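 Compounds are applied to the cln2 rad14 yeast strain, and growth is then compared with that of vehicle-treated cultures to give inhibition.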

[11] = NCI Yeast Anticancer Drug Screen. Data for the wt2 strain (AID 169);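 note: 0% = growth of vehicle-treated yeast cultures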; conditions: S. cerevisiae wt2 strain growth inhibition, hits give high values
In short: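 This strain belongs to a panel of yeast strains with defined genetic alterations in DNA damage repair or cell cycle control. Compounds are applied, and growth inhibition is measured against vehicle-treated cultures.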

[12] = NCI Yeast Anticancer Drug Screen. Data for the mlh1 strain (AID 171);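 note: 0% = growth of vehicle-treated control cultures of the same strain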; conditions: S. cerevisiae mlh1 strain growth inhibition, hits give high values
In short: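 Growth of the mutant yeast strain after compound exposure, expressed as inhibition relative to vehicle-only controls.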

[13] = NCI Yeast Anticancer Drug Screen. Data for the sgs1 strain (AID 173);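 note: 0% = growth of vehicle-only control cultures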; conditions: S. cerevisiae sgs1 mutant, hits give high values
In short: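 Growth of a yeast strain bearing a defined genetic alteration is measured after compound treatment. Inhibition is expressed relative to vehicle-only controls.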

[14] = NCI Yeast Anticancer Drug Screen. Data for the mlh1 rad18 strain (AID 175); conditions: S. cerevisiae mlh1 rad18 strain growth inhibition, hits give high values
In short: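 Read-out is yeast growth inhibition, calculated against vehicle-only controls. The compound was applied to a strain engineered with DNA damage repair alterations.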

[15] = NCI Yeast Anticancer Drug Screen. Data for the rad18 strain (AID 177); conditions: S. cerevisiae rad18 mutant growth inhibition, hits give high values
In short: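 Growth of the mutant yeast strain after compound exposure, normalised to vehicle-only cultures.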

[16] = NCI Yeast Anticancer Drug Screen. Data for the bub3 strain (AID 167); conditions: S. cerevisiae bub3 mutant strain, hits give high values
In short: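 Growth of a checkpoint-deficient yeast mutant is measured after compound exposure. Values represent inhibition relative to vehicle.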

[17] = at 5.0 µM (retest, dose inferred, filed as 0.5)
[18] = at 50.0 µM (retest, dose inferred, filed as 5.0)

Measured: growth inhibition

CCC(=O)Oc1ccc(/C=N/NC(N)=S)nc1
inactive: [1]; at 1.2 µM -6% | [1]; at 3.7 µM -11% | [1]; at 11.0 µM 4% | [1]; at 33.0 µM 13% | [1]; at 100.0 µM 18% | [2]; at 1.2 µM 0% | [2]; at 3.7 µM 7% | [2]; at 11.0 µM 7% | [2]; at 33.0 µM 13% | [2]; at 100.0 µM 19% | [3]; at 1.2 µM 0% | [3]; at 3.7 µM -5% | [3]; at 11.0 µM -9% | [3]; at 33.0 µM -11% | [3]; at 100.0 µM -12% | [4]; at 1.2 µM -1% | [4]; at 3.7 µM -3% | [4]; at 11.0 µM -2% | [4]; at 33.0 µM -5% | [4]; at 100.0 µM -4% | [5]; at 1.2 µM -7% | [5]; at 3.7 µM -11% | [5]; [17] -6% | [5]; at 11.0 µM -12% | [5]; at 33.0 µM 3% | [5]; [18] 6% | [5]; at 50.0 µM 22.4% | [5]; at 100.0 µM 21% | [6]; at 1.2 µM -2% | [6]; at 3.7 µM 0% | [6]; [17] 0% | [6]; at 11.0 µM 0% | [6]; at 33.0 µM 37% | [7]; at 1.2 µM 1% | [7]; at 3.7 µM 1% | [7]; at 11.0 µM 3% | [7]; at 33.0 µM 10% | [7]; at 100.0 µM 12% | [8]; [17] 0% | [8]; [18] 32% | [8]; at 50.0 µM 39% | [9]; at 1.2 µM -5% | [9]; at 3.7 µM -8% | [9]; at 11.0 µM -11% | [9]; at 33.0 µM -11% | [9]; at 100.0 µM -9% | [10]; [17] -5% | [10]; [18] -14% | [10]; at 50.0 µM 4% | [11]; at 1.2 µM 2% | [11]; at 3.7 µM 7% | [11]; at 11.0 µM 16% | [11]; at 33.0 µM 35% | [11]; at 100.0 µM 34% | [12]; at 1.2 µM -8% | [12]; at 3.7 µM -3% | [12]; at 11.0 µM -6% | [12]; at 33.0 µM -8% | [12]; at 100.0 µM 3% | [13]; at 1.2 µM -16% | [13]; at 3.7 µM -11% | [13]; at 11.0 µM -2% | [13]; at 33.0 µM 9% | [13]; at 100.0 µM 11% | [14]; [17] -2% | [14]; [18] 19% | [14]; at 50.0 µM 26.1% | [15]; at 1.2 µM -4% | [15]; at 3.7 µM 1% | [15]; at 11.0 µM -3% | [15]; at 33.0 µM -8% | [15]; at 100.0 µM -5%
active: [6]; [18] 95% | [6]; at 50.0 µM 87.4% | [6]; at 100.0 µM 91%

C(=N/NC1=NCCN1)/c1c2ccccc2c(/C=N\NC2=NCCN2)c2ccccc12
inactive: [2]; at 1.2 µM -4% | [2]; at 3.7 µM 9% | [2]; at 11.0 µM 9% | [2]; at 33.0 µM 52% | [3]; at 1.2 µM 6% | [3]; at 3.7 µM 33% | [4]; at 1.2 µM -8% | [4]; at 3.7 µM -6% | [4]; at 11.0 µM 4% | [4]; at 33.0 µM 64% | [5]; at 1.2 µM 63% | [6]; at 1.2 µM 6% | [6]; at 3.7 µM 1% | [6]; [17] -13% | [6]; at 11.0 µM 20% | [7]; at 1.2 µM -9% | [7]; at 3.7 µM -25% | [7]; at 11.0 µM -3% | [7]; at 33.0 µM 67% | [8]; [17] -7% | [10]; [17] 7% | [10]; [18] 56% | [10]; at 50.0 µM 62.5% | [16]; at 1.2 µM -17% | [16]; at 3.7 µM -21% | [16]; [17] -35% | [16]; at 11.0 µM -17% | [16]; at 33.0 µM 58% | [11]; at 1.2 µM -4% | [11]; at 3.7 µM -6% | [11]; at 11.0 µM 11% | [12]; at 1.2 µM 11% | [12]; at 3.7 µM 16% | [12]; at 11.0 µM 21% | [13]; at 1.2 µM 0% | [13]; at 3.7 µM 8% | [13]; at 11.0 µM 22% | [14]; [17] -14% | [15]; at 1.2 µM -3% | [15]; at 3.7 µM -6% | [15]; at 11.0 µM 4%
active: [1]; at 1.2 µM 70% | [1]; at 3.7 µM 86% | [1]; at 11.0 µM 94% | [1]; at 33.0 µM 94% | [1]; at 100.0 µM 96% | [2]; at 100.0 µM 86% | [3]; at 11.0 µM 81% | [3]; at 33.0 µM 92% | [3]; at 100.0 µM 94% | [4]; at 100.0 µM 90% | [5]; at 3.7 µM 85% | [5]; [17] 74% | [5]; at 11.0 µM 93% | [5]; at 33.0 µM 94% | [5]; [18] 88% | [5]; at 50.0 µM 82.2% | [5]; at 100.0 µM 94% | [6]; at 33.0 µM 81% | [6]; [18] 80% | [6]; at 50.0 µM 83.6% | [6]; at 100.0 µM 90% | [7]; at 100.0 µM 89% | [8]; [18] 90% | [8]; at 50.0 µM 85.2% | [16]; [18] 83% | [16]; at 50.0 µM 79.7% | [16]; at 100.0 µM 88% | [11]; at 33.0 µM 79% | [11]; at 100.0 µM 86% | [12]; at 33.0 µM 73% | [12]; at 100.0 µM 90% | [13]; at 33.0 µM 81% | [13]; at 100.0 µM 92% | [14]; [18] 83% | [15]; at 33.0 µM 78% | [15]; at 100.0 µM 92%
